In the supplement of paper PMC3334620:
Over roughly 33,000 sequences, “E-score (-0.5 to 0.5)” has its median near -0.012; the highest 2% begin near 0.27. The sample holds the highest values, similar sequences and a random draw of the others, so the mix is not that of the screen.

molecular target: T1, Vhr1 (UniProt P40522); experiment: PBM E-score (8-mer binding enrichment) (E-score (-0.5 to 0.5)); higher = stronger / more preferred TF binding; conditions: protein concentration: 200 nM; construct: GST-full length
T1 sequence: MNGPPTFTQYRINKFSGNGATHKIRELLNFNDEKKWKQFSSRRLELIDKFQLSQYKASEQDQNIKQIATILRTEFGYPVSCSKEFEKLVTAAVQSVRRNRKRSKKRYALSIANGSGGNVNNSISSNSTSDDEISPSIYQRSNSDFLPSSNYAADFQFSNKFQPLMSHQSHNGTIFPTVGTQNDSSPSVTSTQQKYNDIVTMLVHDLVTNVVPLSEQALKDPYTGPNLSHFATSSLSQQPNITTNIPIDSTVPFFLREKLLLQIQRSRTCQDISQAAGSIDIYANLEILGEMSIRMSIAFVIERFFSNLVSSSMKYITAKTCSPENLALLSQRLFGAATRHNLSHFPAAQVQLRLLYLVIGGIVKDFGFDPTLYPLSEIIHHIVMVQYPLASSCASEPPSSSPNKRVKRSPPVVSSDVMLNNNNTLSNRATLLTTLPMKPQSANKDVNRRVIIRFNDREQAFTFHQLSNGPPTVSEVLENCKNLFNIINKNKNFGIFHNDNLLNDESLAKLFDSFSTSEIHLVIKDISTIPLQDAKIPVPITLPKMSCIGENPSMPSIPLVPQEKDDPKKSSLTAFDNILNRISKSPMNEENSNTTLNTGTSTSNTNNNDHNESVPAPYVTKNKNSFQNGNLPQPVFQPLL
Summary of the method: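 PURExpress in vitro transcription/translation supplied GST-tagged yeast transcription factors, either full-length or DNA-binding domain. Applied at about 100-200 nM to universal all-10-mer Agilent arrays double-stranded by primer extension, the bound protein was detected with fluorescent anti-GST. E-scores, modified Wilcoxon-Mann-Whitney statistics, were given by the Universal PBM Analysis Suite to ungapped eight-base words pooled with their reverse complements after masliner normalisation.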

| Sequence | PBM E-score |
| --- | --- |
| ACCGCGGT | 0.0486 |
| ATTTGACA | -0.00873 |
| CAGTCACG | 0.365 |
| AACTGGGT | -0.041 |
| ATACTGAG | 0.302 |
| GCTTGCGA | 0.295 |
| CATCCTCG | 0.124 |
| TATTCAGA | 0.178 |
| AATCCTAC | -0.159 |
| AGTGCGCA | 0.112 |
| ATACATAG | 0.108 |
| ACATGAGG | -0.0901 |
| AATCACCG | 0.266 |
| CGGTTCAA | 0.0706 |
| AGTCACCC | 0.446 |
| AGGATTGG | -0.0691 |
| CGCGACGC | -0.00297 |
| ATGTGTCA | 0.143 |
| CATGTCTC | 0.294 |
| GACTCAAA | 0.266 |
| ACTGACTC | 0.421 |
| AAACCTAA | -0.0619 |
| ACCATGAG | 0.0389 |
| ACTCATGA | 0.369 |
| CCATCCTC | 0.0474 |

| Sequence | PBM E-score |
| --- | --- |
| AACAGTCA | 0.192 |
| ATCGTGAC | 0.113 |
| AACACCAC | 0.0462 |
| GGTCACAA | 0.0224 |
| AGGTGGAG | -0.191 |
| AAGTGTGT | 0.0443 |
| AAGTGCGT | -0.0339 |
| GAAGAGTC | 0.194 |
| GCAGGCCA | 0.117 |
| CGTCACCC | -0.047 |
| AAGTCAAT | 0.0223 |
| TTTATAAA | -0.0811 |
| AGTGTGAT | 0.296 |
| CCCCCTCG | -0.242 |
| AGACTCAT | 0.353 |
| CGCCACGA | -0.0781 |
| GGCCCAGA | -0.26 |
| CCTGAGTC | 0.461 |
| ACTTCGGA | -0.00447 |
| CAAGCTCG | 0.0842 |
| CATGCTCC | -0.08 |
| GAGAGTCA | 0.43 |
| CCACACTC | -0.0226 |
| GCGCGCGC | 0.379 |
| ACTGAGCT | -0.0929 |

| Sequence | PBM E-score |
| --- | --- |
| AGATGACA | 0.0194 |
| ATTCAGCG | -0.0101 |
| GAGTCGGC | 0.411 |
| GTATCATA | 0.288 |
| GAGGCAAC | -0.172 |
| ACTGGTGG | 0.0234 |
| CGTACTCA | 0.283 |
| ATCAAAGG | -0.0468 |
| CCACGTCA | -0.165 |
| AAGGGTGC | -0.0494 |
| CATGGACC | -0.0938 |
| GCTGAATA | 0.00091 |
| GTACATAC | 0.119 |
| AGCGCAAT | -0.0761 |
| AATGTGGT | 0.115 |
| AGTCAGCC | 0.402 |
| GGCGGGAA | -0.0569 |
| ATCATGGA | 0.22 |
| CTACTATC | 0.277 |
| GATATCGA | -0.0237 |
| CAGGGGCG | 0.301 |
| CTAGTGGA | -0.162 |
| CATGTATC | 0.18 |
| TGGTCCAA | -0.0804 |
| ATGATTTG | 0.172 |

| Sequence | PBM E-score |
| --- | --- |
| CGTGGTGA | -0.158 |
| ACATTTAT | -0.0139 |
| TCACCCAA | 0.177 |
| ACCGCGCC | -0.0598 |
| CGACTACA | 0.272 |
| ACCTACGT | -0.0787 |
| GAACCTGA | 0.0239 |
| AATGATGC | 0.0924 |
| AGTCACAA | 0.391 |
| AGTTAGTC | 0.291 |
| CATGGTAA | -0.0174 |
| CTGGTTCA | -0.0177 |
| GAAGCACA | -0.00604 |
| CATAGAAA | 0.102 |
| ATCATGGC | 0.143 |
| ATTGTGGG | 0.156 |
| CTGGCTGA | 0.143 |
| TCTCACAA | 0.0793 |
| TAGATTCA | -0.0459 |
| AGTCTAAG | -0.0818 |
| CCAGAGCG | -0.145 |
| GTCTTCAC | -0.058 |
| ACTGATAG | 0.167 |
| CACTAATC | 0.19 |
| CATTAGGA | -0.0276 |

| Sequence | PBM E-score |
| --- | --- |
| CAGCAGCG | -0.0154 |
| AAACGCAC | 0.142 |
| TGATTCCA | 0.364 |
| GGACTAAA | -0.248 |
| ACACACCC | 0.198 |
| TAGCCTGA | 0.0109 |
| ACCATTAT | 0.169 |
| CCCTACTC | -0.067 |
| CTCGTGAC | 0.273 |
| ACACTGCC | 0.281 |
| CGGCCGAA | 0.185 |
| GAGCGACC | -0.162 |
| CGAACTAG | -0.0301 |
| TGACAACA | 0.115 |
| ACGAGTCG | 0.322 |
| CCTCACGC | 0.0696 |
| TGCGCGCA | 0.29 |
| ACACTATG | 0.292 |
| AATATATG | 0.19 |
| AGCGGTCG | -0.301 |
| CGCTGCCA | -0.0656 |
| GCACAGAA | -0.0823 |
| ATGCTGGA | -0.001 |
| CGAATCAA | 0.127 |
| CACCCACC | 0.317 |

| Sequence | PBM E-score |
| --- | --- |
| CAATCGTA | -0.029 |
| CACGGTGC | 0.0709 |
| GCTGGTAA | -0.148 |
| ACTCCCTG | 0.276 |
| CTTAAGTA | -0.199 |
| ACCATAGT | 0.0959 |
| TCGAGTAA | 0.0538 |
| AGTCAAGG | 0.196 |
| CAGAATCA | 0.313 |
| CTGACTTA | 0.187 |
| GCAGCTAA | -0.106 |
| GGTGGTCA | 0.00378 |
| ATCGGTGA | 0.181 |
| GCCCGCCC | 0.137 |
| AACTACAC | 0.0739 |
| CGTGATTC | 0.326 |
| AGCAAATA | -0.0751 |
| CCTTAGAC | -0.16 |
| GTCACCGA | 0.256 |
| ACACAGCT | 0.127 |
| GACTCCGA | 0.428 |
| AGTCGACA | 0.197 |
| ATGAATCC | 0.0842 |
| CAGTCACC | 0.307 |
| AATATCAA | 0.0811 |

| Sequence | PBM E-score |
| --- | --- |
| AATGCTCA | 0.021 |
| ACTCGCTG | 0.0751 |
| ACCGTTGC | -0.0641 |
| ATGATTTC | 0.249 |
| AGTCTGAC | 0.148 |
| GCGGGTCA | 0.308 |
| ATGGCTCA | 0.293 |
| CACCCGCG | 0.218 |
| CATAATCG | 0.0927 |
| ATGGTATG | 0.00124 |
| CTGAGTCC | 0.292 |
| ACTATGAG | 0.181 |
| GAGACTGA | 0.0631 |
| AGACATAT | 0.16 |
| ACATGAGT | 0.279 |
| GGCGAAGA | -0.152 |
| AGGTAATC | 0.104 |
| CCCCTACG | -0.139 |
| GCAGTCCC | 0.106 |
| GATGATGA | 0.144 |
| AAAGTAGG | -0.0386 |
| GTCAGTCA | 0.267 |
| GGGATGAC | 0.323 |
| CTGGGTGC | 0.123 |
| AAGCTGGC | -0.163 |

| Sequence | PBM E-score |
| --- | --- |
| GTTCTAAA | -0.164 |
| AAGCCATT | 0.0335 |
| TCATGCGA | 0.285 |
| CTGGTAAC | 0.0684 |
| AGTGATTA | 0.216 |
| CCGACTTC | -0.223 |
| CAATCTAA | -0.13 |
| ACGACTGG | 0.0415 |
| AGTCGGAC | -0.0678 |
| ATCATTAC | 0.274 |
| AATGACAC | 0.0353 |
| TGTCGGAA | 0.0453 |
| AAGACCGG | -0.166 |
| GGTCGGCA | -0.138 |
| GAGTACCA | 0.172 |
| ATTGACTC | 0.3 |
| ATCATGCA | 0.192 |
| ATTGTTTC | 0.217 |
| CCAGTGGA | -0.118 |
| CCTCCGAC | -0.0621 |
| CTCATGAC | 0.326 |
| CCATTGGG | -0.18 |
| AGCAATAA | -0.0386 |
| AGACTTGC | -0.249 |
| CCCGATGA | 0.273 |

| Sequence | PBM E-score |
| --- | --- |
| GTTGCCTA | -0.162 |
| GTGTCTTA | 0.0499 |
| AGCTCCCT | -0.235 |
| ACAGGAGG | -0.164 |
| AACCCGCC | 0.136 |
| AATCACTC | 0.115 |
| CAAGACGA | -0.109 |
| CGGAATCA | 0.412 |
| CGGCTACA | 0.153 |
| AGGTCGTA | 0.107 |
| ATGGAGTA | 0.185 |
| CGCTTAAC | -0.225 |
| CCCATGAG | 0.227 |
| CGCGGGAA | 0.105 |
| ATAGGGCG | -0.0674 |
| GCGACCCC | 0.0605 |
| CGTTGCGA | 0.0286 |
| AGGATGGC | 0.124 |
| ACTGAGTA | 0.263 |
